From PubChem
CHO-K1 Ca antag: M1 antagonist counterscreen hit in parental CHO-K1 cells; AID 602250; inhibition, % at 3 µM; hit rate 0.6% among 360,000; ATP-induced calcium, Fluo-8 fluorescence;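 active means inhibition above a per-plate cutoff, the plate's mean sample inhibition plus 3 SD, cut at about 24% in these data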;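 further: 0% = DMSO plus EC80 ATP and 100% = DMSO alone without ATP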
CHO-K1 Ca ag: M1 agonist counterscreen hit in parental CHO-K1 cells; Fluo-8 calcium fluorescence; scaled to maximal ATP response, vehicle zero; activation, % at 3 µM; hit rate 0.48% among 360,000; AID 602248; in the data active means activation above about 15%;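 further: untransfected CHO-K1 host cells lacking M1 receptor as counterscreen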
M1 ag: activates human CHRM1 receptor | CHO-K1 hM1, Fluo-8 calcium fluorescence, agonist mode; 0% DMSO, 100% acetylcholine EC100 | activation, % at 3 µM | P11229 | hit rate 0.33% among 360,000;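 active means activation above the run's mean compound activation plus 3 SD, cut at about 16% in these data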;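 further: peak over basal fluorescence ratio within a 140 s kinetic read after compound addition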
Target sequence (P11229 whole entry, looked up): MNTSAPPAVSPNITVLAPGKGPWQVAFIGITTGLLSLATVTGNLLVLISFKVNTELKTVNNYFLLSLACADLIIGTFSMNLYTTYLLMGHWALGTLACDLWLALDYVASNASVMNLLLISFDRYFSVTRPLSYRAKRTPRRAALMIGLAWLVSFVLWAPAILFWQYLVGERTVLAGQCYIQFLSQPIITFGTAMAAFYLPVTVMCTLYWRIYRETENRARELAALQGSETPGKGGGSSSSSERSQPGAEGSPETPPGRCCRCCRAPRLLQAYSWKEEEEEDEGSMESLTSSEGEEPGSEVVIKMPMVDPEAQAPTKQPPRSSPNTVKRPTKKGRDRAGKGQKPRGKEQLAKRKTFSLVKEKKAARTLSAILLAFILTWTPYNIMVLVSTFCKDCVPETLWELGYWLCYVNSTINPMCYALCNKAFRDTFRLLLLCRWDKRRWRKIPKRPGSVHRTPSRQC
CHO-K1 Ca PAM: counter-screen for M1 PAMs: effect in parental CHO-K1 cells; ATP EC20, Fluo-8 calcium fluorescence; 0% at ATP EC20, 100% at ATP max; hit rate 0.02% among 360,000; AID 602247; activation, % at 3 µM;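 active means activation above the run cutoff, the mean activation of all test compounds plus 3 SD, cut at about 40% in these data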;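 further: peak over basal fluorescence ratio in a 140 s read after ATP addition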
CHRM1 antagonist: blocks human M1 muscarinic receptor; AID 588852; hit rate 1.3% among 360,000; CHO-K1 hM1, Fluo-8 calcium fluorescence, ACh EC80 antagonist; inhibition, % at 3 µM;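 active means percent inhibition above its own plate's cutoff, namely the mean of that plate's compound wells plus 3 SD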;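 further: peak over basal fluorescence ratio during 140 s after agonist addition; 0% = ACh EC80 plus DMSO and 100% = DMSO alone without agonist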
M1 PAM: human CHRM1 positive allosteric modulation; hit rate 0.088% among 360,000; activation, % at 3 µM; AID 588819; CHO-K1 hM1, Fluo-8 calcium fluorescence, ACh EC20; 0% = ACh EC20, 100% = maximal ACh; in the data active means activation above about 19%, passing the limit was not always enough
An asterisk follows results filed as active. Shown are actives, neighbours in structure and some others; about 2.3% of the full set was active somewhere.

SMILES	CHO-K1 Ca antag	CHO-K1 Ca ag	M1 ag	CHO-K1 Ca PAM	CHRM1 antagonist	M1 PAM
OC(CCN1CCOCC1)(c1ccc(Cl)cc1)C1CCCCC1 (stereo not given)	0	0	-8	7	82*	-26
CCc1nc(CN2CCCC(C(=O)c3ccc4c5c(cccc35)CC4)C2)c(C)[nH]1 (stereo not given)	25*	0	-10	-9	9	-12
COc1ccccc1NC(=O)CSc1nnc2ccccn12	-13	0	6	11	-12	25*
CC(=O)SCC[N+](C)(C)C	5	0	70*	9	24	-29
COCCN(C(=O)CSc1nc2ccccc2o1)c1c(N)n(Cc2ccccc2)c(=O)[nH]c1=O	-9	1	-3	6	6	-2
O=C(Cc1ccccc1)NC(NC(=O)Cc1ccccc1)c1cccc([N+](=O)[O-])c1	-5	0	-5	11	-6	9
COc1ccc2nc3cc(Cl)ccc3c(Nc3ccc(O)c(CN4CCN(C)CC4)c3)c2c1	-8	0	-9	2	11	-15
NC(=O)c1ccsc1NC(=O)COC(=O)/C=C/c1ccc([N+](=O)[O-])cc1	-3	12	2	1	7	-8
CCN(CC)CCOC(=O)/C=C/c1ccccc1	15	0	-6	-25	5	-5
CCC(CC)c1nnc(NC(=O)COc2ccc3c(c2)OCO3)s1	-7	20*	9	18	5	-3
COc1ccc(C(=O)N2CCN=C2c2ccccc2)cc1OC	26*	0	0	-6	3	-8
COc1cc(C(=O)N/N=C(\C)Cn2nc([N+](=O)[O-])cc2C)ccc1O	28*	0	-8	-12	-2	7
Cc1ccccc1S(=O)(=O)N(CC(O)CN1CCCCC1)c1ccccc1 (stereo not given)	-11	0	-6	-6	5	-2
Cc1ccc(-c2nc(P(=O)(c3ccccc3)c3ccccc3)c(N3CCOCC3)o2)cc1	-3	0	-5	17	-10	10
CSCCC(=O)N(C)CC1CCCN(CCc2cccc(C(F)(F)F)c2)C1 (stereo not given)	-6	0	-8	15	37*	-23
CN1CCC(C2(O)c3ccccc3CSc3sccc32)CC1 (stereo not given)	4	1	-6	5	18	-17
Cc1cnc(NC(=O)CSc2ncc(-c3ccccc3)n2Cc2ccco2)s1	4	11	21*	10	22	-6
CCc1ccc2c(c1)Sc1ccccc1CC2N1CCN(C)CC1 (stereo not given)	-2	10	0	17	53*	-22
O=C(Nc1ccncc1)C1CCN(S(=O)(=O)c2c(Cl)cccc2Cl)CC1	-7	8	3	3	0	-5
O=C(Nc1ccc(COc2ccccc2)cc1)Nc1cccc(C(=O)O)c1	-7	0	-1	2	-14	9
O=C(c1ccccc1)c1nn(-c2ccccc2)c(=O)cc1C(F)(F)F	-14	-1	-10	2	-10	-4
COCCN(C(=O)CCl)C(C(=O)NC1CCCCC1)c1ccccc1C (stereo not given)	14	0	-7	-8	-9	6
Cc1ccccc1C(=O)NNC(=S)NC(=O)c1ccccc1	5	55*	63*	-13	13	-18
CN[C@H]1C[C@H]2c3[nH]c4ccc(-c5cccc(C)c5)cc4c3CCN2C[C@H]1[C@H](C)O	-16	1	-1	20	-5	5
CCN(CC)C(=O)C1=C(C)N(CCC2=CCCCC2)C(=O)C(CC(=O)NCCN2CCOCC2)C1 (stereo not given)	-8	0	-6	11	-26	14
COc1ccc(CCNC(=O)C(=O)NCC2CCCN2S(=O)(=O)c2ccccc2)cc1 (stereo not given)	15	8	0	-7	29*	-9
CCC(C(=O)Nc1ccc(C(=O)N2CCCC2)cc1)c1ccccc1 (stereo not given)	-3	11	18*	2	13	-8
O=C(CN1C(=O)NC(CCc2ccccc2)C1=O)Nc1cccc(Br)c1 (stereo not given)	-12	2	-4	12	-6	7
OC(CNCCC(c1ccccc1)c1ccccc1)COc1ccccc1 (stereo not given)	2	8	-6	3	31*	-15
